Source: PubChem BioAssay AID1159580 (chemical genetic matrix, 2015)
Among all 5,500 compounds or so, about 2,000 (36%) were called active. Roughly 18% stayed inconclusive and do not appear here. Cut-off read from the data, not from the text of the source: active = normalized growth mostly below about 0.91 (no sharp cut-off); inconclusive = no clear call, values can overlap the other calls; inactive = mostly above about 0.92. Some of the results follow.

Test: chemical genetic growth profiling, strain panel (AID 1159580);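 note: tested at 20 µM; growth read once vehicle control cultures reached saturation at 30 °C; 1 = growth at the plate median or of vehicle wells; lower values mean less growth of the strain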
Conditions: growth OD

Measured: normalized growth

CC[C@H]1OC(=O)[C@H](C)[C@@H](O[C@H]2C[C@@](C)(OC)[C@@H](O)[C@H](C)O2)[C@H](C)[C@@H](O[C@@H]2O[C@H](C)C[C@H](N(C)C)[C@H]2O)[C@](C)(O)C[C@@H](C)/C(=N/OCOCCOC)[C@H](C)[C@@H](O)[C@]1(C)O
inactive: S. cerevisiae deletion strains, locus YJR075W, strain HOC1, stronger effect = lower value 0.989 | S. cerevisiae deletion strains, locus YKL009W, strain mrt4, stronger effect = lower value 1.01 | S. cerevisiae deletion strains, locus YKL068W, stronger effect = lower value 1 | S. cerevisiae deletion strains, locus YKL085W, strain MDH1 (second series), stronger effect = lower value 1 | S. cerevisiae deletion strains, locus YKL085W, strain MDH1, stronger effect = lower value 1 | S. cerevisiae deletion strains, locus YKL160W, strain elf1, stronger effect = lower value 1.02 | S. cerevisiae deletion strains, locus YKL190W, strain CNB1, stronger effect = lower value 1 | S. cerevisiae deletion strains, locus YKR001C, strain vps1, stronger effect = lower value 1.01 | S. cerevisiae deletion strains, locus YKR026C, strain gcn3, stronger effect = lower value 1 | S. cerevisiae deletion strains, locus YKR091W, strain srl3, stronger effect = lower value 1 | S. cerevisiae deletion strains, locus YLL001W, strain dnm1, stronger effect = lower value 1.02 | S. cerevisiae deletion strains, locus YLL026W, stronger effect = lower value 1.01 | S. cerevisiae deletion strains, locus YLL041C, strain sdh2, stronger effect = lower value 1.01 | S. cerevisiae deletion strains, locus YLR027C, strain aat2, stronger effect = lower value 1.01 | S. cerevisiae deletion strains, locus YLR039C, strain RIC1, stronger effect = lower value 0.968 | S. cerevisiae deletion strains, locus YLR058C, strain SHM2, stronger effect = lower value 0.998 | S. cerevisiae deletion strains, locus YLR102C, strain apc9, stronger effect = lower value 0.989 | S. cerevisiae deletion strains, locus YLR113W, strain HOG1, stronger effect = lower value 0.967 | S. cerevisiae deletion strains, locus YLR221C, strain rsa3, stronger effect = lower value 1.01 | S. cerevisiae deletion strains, locus YLR258W, strain gsy2, stronger effect = lower value 1.02 | S. cerevisiae deletion strains, locus YLR262C, strain YPT6 (second series), stronger effect = lower value 0.989 | S. cerevisiae deletion strains, locus YLR262C, strain YPT6, stronger effect = lower value 0.997 | S. cerevisiae deletion strains, locus YLR268W, strain sec22, stronger effect = lower value 1.03 | S. cerevisiae deletion strains, locus YLR320W, strain mms22, stronger effect = lower value 0.993 | S. cerevisiae deletion strains, locus YLR330W, strain CHS5, stronger effect = lower value 1.01 | S. cerevisiae deletion strains, locus YLR342W, strain FKS1 (second series), stronger effect = lower value 1.01 | S. cerevisiae deletion strains, locus YLR342W, strain FKS1, stronger effect = lower value 1.02 | S. cerevisiae deletion strains, locus YLR357W, strain rsc2, stronger effect = lower value 1.05 | S. cerevisiae deletion strains, locus YLR370C, strain arc18, stronger effect = lower value 1.01 | S. cerevisiae deletion strains, locus YLR371W, strain rom2, stronger effect = lower value 0.972 | S. cerevisiae deletion strains, locus YLR418C, strain cdc73, stronger effect = lower value 1.03 | S. cerevisiae deletion strains, locus YML016C, strain PPZ1, stronger effect = lower value 1.01 | S. cerevisiae deletion strains, locus YML032C, strain rad52, stronger effect = lower value 1.01 | S. cerevisiae deletion strains, locus YML120C, strain ndi1, stronger effect = lower value 1.01 | S. cerevisiae deletion strains, locus YML124C, strain tub3, stronger effect = lower value 0.999 | S. cerevisiae deletion strains, locus YMR058W, strain fet3, stronger effect = lower value 1.01 | S. cerevisiae deletion strains, locus YMR078C, strain ctf18, stronger effect = lower value 1.01 | S. cerevisiae deletion strains, locus YMR125W, strain sto1, stronger effect = lower value 1.01 | S. cerevisiae deletion strains, locus YMR129W, stronger effect = lower value 1.02 | S. cerevisiae deletion strains, locus YMR205C, strain PFK2, stronger effect = lower value 0.99 | S. cerevisiae deletion strains, locus YMR223W, strain ubp8, stronger effect = lower value 1.03 | S. cerevisiae deletion strains, locus YMR231W, strain pep5, stronger effect = lower value 1.01 | S. cerevisiae deletion strains, locus YMR307W, strain GAS1, stronger effect = lower value 1.02 | S. cerevisiae deletion strains, locus YNL067W, strain RPL9B, stronger effect = lower value 0.986 | S. cerevisiae deletion strains, locus YNL071W, strain lat1, stronger effect = lower value 0.955 | S. cerevisiae deletion strains, locus YNL183C, strain NPR1, stronger effect = lower value 0.937 | S. cerevisiae deletion strains, locus YNL209W, strain ssb2, stronger effect = lower value 1.01 | S. cerevisiae deletion strains, locus YNL233W, strain BNI4, stronger effect = lower value 0.977 | S. cerevisiae deletion strains, locus YNL248C, strain rpa49, stronger effect = lower value 1.03 | S. cerevisiae deletion strains, locus YNL250W, strain rad50, stronger effect = lower value 1.05 | S. cerevisiae deletion strains, locus YNL271C, strain bni1, stronger effect = lower value 1.01 | S. cerevisiae deletion strains, locus YNL298W, strain CLA4, stronger effect = lower value 1.02 | S. cerevisiae deletion strains, locus YNL307C, strain MCK1, stronger effect = lower value 1 | S. cerevisiae deletion strains, locus YNL322C, strain KRE1 (second series), stronger effect = lower value 1.01 | S. cerevisiae deletion strains, locus YNR049C, strain mso1, stronger effect = lower value 1.01 | S. cerevisiae deletion strains, locus YNR052C, strain pop2, stronger effect = lower value 1 | S. cerevisiae deletion strains, locus YOL006C, strain TOP1, stronger effect = lower value 0.92 | S. cerevisiae deletion strains, locus YOL012C, strain htz1 1.11 | S. cerevisiae deletion strains, locus YOL147C, strain pex11, stronger effect = lower value 1.01 | S. cerevisiae deletion strains, locus YOR001W, strain rrp6, stronger effect = lower value 1.01 | S. cerevisiae deletion strains, locus YOR061W, strain CKA2, stronger effect = lower value 1 | S. cerevisiae deletion strains, locus YOR069W, strain VPS5, stronger effect = lower value 1.01 | S. cerevisiae deletion strains, locus YOR070C, strain gyp1, stronger effect = lower value 1 | S. cerevisiae deletion strains, locus YOR080W, strain dia2, stronger effect = lower value 1.02 | S. cerevisiae deletion strains, locus YOR083W, strain WHI5, stronger effect = lower value 1.02 | S. cerevisiae deletion strains, locus YOR106W, strain vam3, stronger effect = lower value 1.03 | S. cerevisiae deletion strains, locus YOR136W, strain idh2, stronger effect = lower value 1.02 | S. cerevisiae deletion strains, locus YOR144C, strain elg1, stronger effect = lower value 1 | S. cerevisiae deletion strains, locus YOR184W, strain ser1, stronger effect = lower value 1.01 | S. cerevisiae deletion strains, locus YOR231W, strain MKK1, stronger effect = lower value 0.988 | S. cerevisiae deletion strains, locus YOR265W, strain rbl2, stronger effect = lower value 1.01 | S. cerevisiae deletion strains, locus YOR270C, strain vph1, stronger effect = lower value 1.01 | S. cerevisiae deletion strains, locus YOR290C, strain snf2, stronger effect = lower value 1.01 | S. cerevisiae deletion strains, locus YOR316C, strain cot1, stronger effect = lower value 0.994 | S. cerevisiae deletion strains, locus YPL051W, strain arl3, stronger effect = lower value 1.01 | S. cerevisiae deletion strains, locus YPL055C, strain LGE1, stronger effect = lower value 0.988 | S. cerevisiae deletion strains, locus YPL078C, strain atp4, stronger effect = lower value 1.01 | S. cerevisiae deletion strains, locus YPL106C, strain sse1, stronger effect = lower value 1.04 | S. cerevisiae deletion strains, locus YPL240C, strain hsp82, stronger effect = lower value 1.01 | S. cerevisiae deletion strains, locus YPL241C, strain CIN2, stronger effect = lower value 1 | S. cerevisiae deletion strains, locus YPL256C, strain CLN2, stronger effect = lower value 0.994 | S. cerevisiae deletion strains, locus YPR119W, strain clb2, stronger effect = lower value 0.989 | S. cerevisiae deletion strains, locus YPR141C, strain kar3, stronger effect = lower value 1.01 | S. cerevisiae deletion strains, locus YPR163C, strain tif3, stronger effect = lower value 1 | S. cerevisiae deletion strains, locus YPR167C, strain met16, stronger effect = lower value 1.01 | S. cerevisiae deletion strains, strain wtn01, stronger effect = lower value 1.02 | S. cerevisiae strains, strain wild type, stronger effect = lower value 1.01
